uPA generation = qHTS for Inhibitors of Cell Surface uPA Generation. Potency, µM (titrated, usually from 38.3 µM), without a hit: top-dose activity change, negative = inhibition, actives largely listed as inhibitors. AID 540303, 2011. 330,000 compounds, 0.31% hits. cell surface uPA generation assay, qHTS; active = well fitted inhibition curve with a large enough effect; inconclusive = small, poorly fitted or top-dose-only effect; inactive = no such curve, though single readings can be large or run the other way; tested in mouse RAW 264.7 cells; also: potency is read from the fitted curve at half-maximal effect; % is scaled to controls: 0 for no effect and ±100 for the full control effect; nearly all actives have a fitted effect of over 55% in size
Giardia killer = Small Molecules that selectively kill Giardia lamblia: qHTS. activity change, % at 7.66 µM, hits read low. 340,000 compounds, 0.15% hits. Giardia lamblia trophozoite viability; in the data active = activity change below about -80%; inconclusive = between about -30% and that limit;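 also: parasites exposed to compound for two days anaerobically before the ATP read; % is scaled to controls: 0 for no effect and ±100 for the full control effect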
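Compounds were tested on trophozoites seeded at 100 cells/well and held 48 hrs at 37 deg C anaerobically. An ATP-based luminescent kit measured the remaining live cells.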
GALK inh = qHTS Assay for Inhibitors of Human Galactokinase (GALK) | Potency, µM (highest dose often 57.5 µM), without a hit: at the top dose activity change, negative = inhibition, most hits filed as inhibitors | P51570 | 270,000 compounds, 0.007% hits | Purified GALK, Kinase-Glo residual ATP luminescence | AID 1868, 2009; also: potency is read from the fitted curve at half-maximal effect; % is scaled to controls: 0 for no effect and ±100 for the full control effect
Target sequence (P51570 whole entry, looked up): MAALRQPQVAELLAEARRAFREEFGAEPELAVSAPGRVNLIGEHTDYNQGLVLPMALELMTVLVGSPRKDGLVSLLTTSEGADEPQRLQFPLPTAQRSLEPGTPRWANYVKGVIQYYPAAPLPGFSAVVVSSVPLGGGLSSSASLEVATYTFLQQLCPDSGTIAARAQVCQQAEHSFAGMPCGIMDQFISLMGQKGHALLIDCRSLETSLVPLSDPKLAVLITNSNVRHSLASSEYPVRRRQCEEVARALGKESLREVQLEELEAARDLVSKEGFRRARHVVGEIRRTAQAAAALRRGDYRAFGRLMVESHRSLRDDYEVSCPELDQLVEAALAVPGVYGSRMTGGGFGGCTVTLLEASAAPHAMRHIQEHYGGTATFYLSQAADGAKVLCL
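Galactose (100 uM) and ATP (35 uM) were turned over by 5 nM GALK for 1 h at RT. Kinase-Glo Plus then converted the remaining ATP into a luminescent signal.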
miR-21 reporter = qHTS Assay for Modulators of miRNAs and/orActivators of miR-21; HeLa miR-21 FLuc reporter, luciferase, 48 h; Potency, µM (doses to about 38.3 µM), without a hit: top-dose activity change, positive = activation, usual class: activators; 340,000 tested, under 10 active; AID 2288, 2010;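 also: % of control where 0% means no effect; miR-21 action dims this reporter so a rising signal means less miR-21 action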
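Luminescence from a firefly luciferase reporter carrying a miR-21 binding site downstream, stably expressed under a CMV promoter in HeLa cells that make miR-21 endogenously, reports miRNA modulation after 48 h compound exposure up to approximately 40uM final.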
FBPA coupling cs = qHTS Assay for Inhibitors of Fructose-1,6-bisphosphate Aldolase from Giardia Lamblia: Coupling assay counterscreen | activity change, negative = inhibition, % at 58.2 µM, hits read low | coupling enzyme system counterscreen, AmpLite Red fluorescence | 290,000 compounds, 0.67% hits | AID 2472, 2010; in the data active = activity change below about -30%; also: % is scaled to controls: 0 for no effect and ±100 for the full control effect
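Compounds tested against the coupling enzymes alone at 57.5 uM final; readout was AmpLite Red fluorescence (525/598 nm) after 20 min at RT.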
B2AR arrestin = qHTS assay of beta-arrestin-biased ligands of beta2-adrenergic receptor; beta-arrestin recruitment to beta2AR, cell-based reporter; Beta-2 adrenergic receptor (Homo sapiens), P07550; 330,000 compounds, 0.02% hits; AID 492947, 2010; Potency, µM (doses to about 46.1 µM), for the others: at the top dose activation, hits mostly activators;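 also: potency is read from the fitted curve at half-maximal effect; 0% = DMSO controls and full agonism = EC100 isoproterenol or metaproterenol; nearly all actives have a fitted effect of over 65% in size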
Starred values were filed as active, the others as inactive. Compounds with a hit are over-represented: about 0.92% of the library has one in this group of screens. Unless noted, calls follow the shape of the dose curve; as a rule, active = well fitted curve in the direction sought with a large enough effect; inconclusive = small, poorly fitted or top-dose-only effect, or another doubt; inactive = no such curve, though single readings can be large; an effect the other way counts as inactive or inconclusive.

`CCOC(=O)C1(Cc2ccc(OC)cc2)CCN(C(=O)c2ccoc2C)CC1` gave uPA generation -10.2%, Giardia killer -1.2, GALK inh 9.7%, miR-21 reporter -5.0%, FBPA coupling cs -0.9 and B2AR arrestin 0.3%.
For Cc1[nH]c2ccc3ncccc3c2c1C the results were uPA generation 3.8%, Giardia killer 9.6, GALK inh 1.6%, miR-21 reporter -28.4%, FBPA coupling cs -38.6* and B2AR arrestin -2.8%.
For Cc1ccccc1NC(NC(=O)OCCn1c([N+](=O)[O-])cnc1C)C(Cl)(Cl)Cl (stereo unspecified) the results were uPA generation 5.3%, Giardia killer -82.3*, GALK inh -7.7%, miR-21 reporter -6.7%, FBPA coupling cs -4.6 and B2AR arrestin -0.6%.
`Oc1ccc2oc3c(c2c1C=NCc1ccncc1)CCCC3` gave uPA generation -2.4%, Giardia killer 11.5, GALK inh -2.7%, miR-21 reporter 9.6%, FBPA coupling cs -35.5* and B2AR arrestin -0.5%.
Screening COc1ccc(-c2nn(-c3cccc([N+](=O)[O-])c3)c3c2cnc2cc4c(cc23)OCO4)cc1 returned miR-21 reporter -3.6%.
Screening O=C(Nc1cccc(C(F)(F)F)c1)c1ccc2snnc2c1 returned miR-21 reporter -12.1%.
`O=C(Nc1cccc(C(F)(F)F)c1)c1ccc2nc(-c3ccco3)c(-c3ccco3)nc2c1` gave uPA generation 4.8%, Giardia killer -2.3, GALK inh -2.8%, miR-21 reporter 15.6%, FBPA coupling cs -39.1* and B2AR arrestin 0.4%.
CN(CCO)c1nc(N)c2c(N)nc3c(c2c1C#N)CC(=O)N3C1CCCC1 was read as GALK inh -2.5%, miR-21 reporter 3.1%, FBPA coupling cs -37.6* and B2AR arrestin -0.2%.
Screening COc1cccc(C2=CC(c3ccc(N(C)C)cc3)n3ncnc3N2)c1 (stereo unspecified) returned GALK inh 6.1%, miR-21 reporter -5.7%, FBPA coupling cs -34.7* and B2AR arrestin 5.8%.
`CCOc1ccc(CCNC(=O)Cn2ncn3c(cc4sc(C)cc43)c2=O)cc1OCC` gave miR-21 reporter -6.7%.
`CCOc1ccc2nc(N3C(=O)CNC3=S)sc2c1` gave uPA generation -11.2%, Giardia killer inconclusive, miR-21 reporter -9.1%, FBPA coupling cs 1.9 and B2AR arrestin 3.98µM*.
`O=C(c1ccc(Nc2nc3ccccc3n3nnnc23)cc1)N1CCN(c2ccc(F)cc2)CC1` gave miR-21 reporter 9.2%.
Screening Cc1ncc([N+](=O)[O-])n1CCOC(=O)Nc1ccc(Cl)c(Cl)c1 returned uPA generation -2.5%, Giardia killer -89.7*, GALK inh 0.0%, miR-21 reporter -6.5%, FBPA coupling cs -6.1 and B2AR arrestin 0.1%.
Screening CCN(CC)C(=O)c1ccc2c(c1[N+](=O)[O-])C(=O)c1ccccc1C2=O returned GALK inh 0.0%, miR-21 reporter -38.0%, FBPA coupling cs -41.9* and B2AR arrestin -0.8%.
For O=C(O)c1ccc2nc(-c3ccco3)c(-c3ccco3)nc2c1 the results were uPA generation -8.6%, Giardia killer -2.5, GALK inh 2.2%, miR-21 reporter 2.8%, FBPA coupling cs -35.4* and B2AR arrestin -0.1%.
Screening Nc1ccc(N2CCN(c3ccc(F)cc3)CC2)cc1 returned uPA generation -14.4%, Giardia killer 6.6, GALK inh -0.3%, miR-21 reporter -0.4%, FBPA coupling cs 0.4 and B2AR arrestin -0.1%.
O[C@@H]1[C@@H](O)C=C2CCN3Cc4cc5c(cc4[C@H]1C23)OCO5 (stereo partly specified) was read as uPA generation 1µM*, Giardia killer 0.5 and B2AR arrestin 0.0%.

Compound activity from PubChem BioAssay.
